KDM5B inh = inhibitors of human KDM5B histone demethylase | KDM5B demethylase, FDH-coupled NADH fluorescence (FDH is formaldehyde dehydrogenase) | Potency, µM (highest dose often 57.7 µM), most hits filed as inhibitors | actives 2.6% (n = 220,000) | AID 1347165; active = well fitted inhibition curve with a large enough effect; note: nearly all actives have a fitted effect of over 70% in size
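qHTS format, multiple compound concentrations. Buffer 50 mM HEPES pH 7.5/0.01% Tween-20; 200 nM KDM5BΔAP final; 10 min compound preincubation; substrate-mix levels 12.5 µM peptide, 25 µM α-KG, 0.25 mM NAD⁺; 30 min RT; ΔRFU.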
Numbers stand for hits; i = inactive. The full list was thinned out, with hits kept by preference.

SMILES	KDM5B inh
COc1ccc(-c2nnc([C@H]3CCN(S(C)(=O)=O)C3)o2)cc1	i
Cc1nc(NC(=O)C2CC(=O)N(c3n[nH]c4cccc(F)c34)C2)sc1C (centres undefined)	i
O=C(NCC(c1ccccc1)N1CCCC1)c1nn(-c2ccccc2)c(=O)c2ccccc12 (centres undefined)	i
O=C(Nc1ccc2ncnc(N3CCCCC3)c2c1)c1ccc(F)c(F)c1	i
CC(=O)c1c(C)nc(C2CC2)nc1SCC(=O)NC1CC1	i
CCOc1ccc(NC(=O)c2cc3c(N4CCSCC4)nc(C)cn3n2)cc1	4µM
COc1ccc(-c2noc([C@@H]3C[C@@H](O)CN3C3CCCCC3)n2)cc1	i
CCc1ccc(CN2CC3ON=C(C(=O)O)C3C2)cc1 (centres undefined)	112µM
OCCCC1CCCN1 (centres undefined)	i
CCN1CCN(C(=O)C2CCCN(C(=O)c3ccccc3)CCC(=O)NCC2)CC1 (centres undefined)	i
CC(=O)c1ccccc1NC(=O)COc1ccccc1C(N)=O	i
CC1C/C(=N\O)C(C)CN1 (centres undefined)	i
CCOC(=O)/C(C#N)=C/c1cc(Cl)c(OCCOc2ccc(C(C)CC)cc2)c(OC)c1 (centres undefined)	i
COc1ncccc1-c1nccc2c(=O)cc(N(C)C)oc12	35µM
O=C(Cc1cccc2cccnc12)NCCc1ccccn1	i
Cc1noc(C)c1-c1cc2c(cc(-c3ccccc3)n2C)c(-c2cccnc2)n1	i
COc1cccc(CN2C[C@@H](CO)[C@H](C3CCN(C(C)=O)CC3)C2)c1	i
Nc1nc(Cl)ncc1[N+](=O)[O-]	i
CCn1cc(-c2cc(C(=O)N3CCCCCC3)c3cccc(C)c3n2)cn1	32µM
NC(=O)c1cccnc1N1CCC2(CCCN(Cc3ccccc3F)C2)C1 (centres undefined)	i
Cc1cc(C)cc(C(=O)NCCn2ccn3nc(-c4ccc(F)cc4)cc3c2=O)c1	i
CCC1CCCCN1Cc1nc2c(c(=O)n(C)c(=O)n2C)n1CCN1CCOCC1 (centres undefined)	i
COc1ccc(-c2cc(COc3ccc(Cl)cc3)on2)cc1	i
COCc1ccc2c(c1)c(OC(C)(C)C(=O)NCC[S+](C)(=O)[O-])nn2Cc1cccnc1	i
CC(Oc1ccccc1C#N)C(=O)NC1CC1 (centres undefined)	i
SMILES	KDM5B inh
COCc1nncn1C1CCN(S(=O)(=O)c2ccc(C)cc2C)CC1	i
COC(=O)N1CC2(Cc3ccccc3N([S+](C)(=O)[O-])C2)C1	i
c1ccc(-n2nnnc2CSc2nnc(N3CCCCC3)n2-c2ccccc2)cc1	i
Cn1cnc2ccc(Nc3cccc(F)c3)nc2c1=O	i
O=C(NC[C@H]1O[C@@H](CC(=O)N2CCN(c3ccccn3)CC2)[C@H](O)[C@@H]1O)NC1CCCCC1	25.1µM
COc1ccccc1C(=O)NCCn1ccn2nc(-c3ccc(C)cc3C)cc2c1=O	i
O=C(O)/C(=C/c1cccc(OCc2ccccc2)c1)c1cccs1	i
N#Cc1cc([N+](=O)[O-])ccc1NC(=O)COC(=O)C1(c2ccc(F)cc2)CCCC1	i
Cc1ccc(C(=O)O)cc1I	i
O=C(/C=C/c1ccccc1)NCc1ccc2c(c1)OCO2	i
Cc1ccccc1OCCOC(=O)c1ccc2nccnc2c1	i
COc1ccc(CC(=O)Nc2ccc3ncnc(N4CCCCC4)c3c2)c(Cl)c1	32µM
O=c1cc(-c2ccccc2F)oc2ccc(Br)cc12	i
O=c1c(Cl)c(N2CCN(S(=O)(=O)c3ccc4c(c3)CCC4)CC2)cnn1-c1ccccc1	i
CCc1ccccc1-n1c(C)nc2cc(C(=O)NCCc3ccc(Cl)cc3)ccc21	i
Cc1ccc(C(=O)OC(C)C(=O)NC(=O)NC2CC2)c(O)c1 (centres undefined)	i
CCCc1noc(-c2cc(S(=O)(=O)NCCc3ccccc3)ccc2OC)n1	i
COCCNC(=O)c1nc(-c2c(C)cccc2C)c2ccccn12	35µM
O=C(Nc1ccc(Cl)cc1)c1nc2c(o1)CCN(Cc1ccncc1)CC2	i
COc1ccc(-n2nnnc2C(C)(C)Nc2ccc(C(C)C)cc2)cc1OC	i
COC1CCN(C(=O)C2(C)CN(Cc3ccccc3)Cc3ccc(Nc4ccccc4)nc32)CC1 (centres undefined)	32µM
O=C1COc2ccc(-c3cc(F)cc(F)c3)nc2CN1Cc1ccccc1F	i
O=C(c1cc(Br)cn2ccnc12)N1CCCC1	35µM
CCOCC1(C)COc2ccc(C(=O)Nc3ccccn3)cc2N1 (centres undefined)	32µM
Cc1ccc(CN2CCc3nc(C(=O)Nc4ccccc4)oc3CC2)cc1	35µM
SMILES	KDM5B inh
O=C(CSc1ncnc2sccc12)N(Cc1ccc(F)cc1)C1CCCCC1	i
Cc1cc(Cl)ccc1OC(C)C(=O)Oc1ccc(-c2ccc(C#N)cc2)cc1 (centres undefined)	i
NC(=O)c1ccc(NC(=O)COC(=O)c2cc(=O)[nH]c3ccccc23)cc1	i
Cc1ccc(CN(C(=O)CC23CC4CC(CC(O)(C4)C2)C3)C2CC2)o1	i
Cc1cc(C(=O)NCc2ccnc(N3CCOCC3)c2)on1	i
CC(C)c1cc(C(=O)N2CCN(c3ncccc3C#N)CC2)n(C)n1	32µM
CC1=C(c2ccc(C)c(C)c2)S(=O)(=O)NC1=NCC(=O)NCc1ccccc1C	i
CC(=O)N1CCN(S(=O)(=O)c2ccc(C)c3ncccc23)CC1	i
COc1ccccc1Cc1nccc(C2(c3ccccc3Cl)CCNCC2)n1	i
CC(C)n1c(SCCC(=O)O)nc2c1c(=O)[nH]c(=O)n2C	i
O=C(NC1CC1)c1cc2occc2n1Cc1ccccc1Cl	i
CC(C)c1nn(C)c(N(C)C)c1CNC(C)c1nnc2n1CCC2 (centres undefined)	i
Cc1cc(C)cc(N(C(=O)c2ccc3c(c2)OCO3)C2C=CS(=O)(=O)C2)c1 (centres undefined)	i
O=C(NCc1ccco1)c1nn(Cc2ccccc2)c(=O)c2ccccc12	i
CCc1ccc2oc(=O)cc(-c3oc4ccccc4c3NC(=O)C3CC3)c2c1	i
CSc1cccc(NC(=O)c2cc(=O)c(OCc3ccccc3F)co2)c1	i
COc1ccc(-c2cc(C(=O)NC3CCCC3)no2)cc1	i
COc1ccc(/C=C(\C#N)C(=O)Nc2ccccc2C(=O)O)cc1OC(=O)c1ccccc1Cl	i
CC(C)CCC(CCNC(C)c1cccs1)C1CCOC(C)(C)C1 (centres undefined)	i
COC(=O)[C@@H]1Cc2c([nH]c3ccccc23)[C@H]2C[C@@H](NC(C)C)C[C@@H](c3ccccc3)N21	11µM

High-throughput results deposited in PubChem BioAssay by National Center for Advancing Translational Sciences (NCATS).
